Activity calls are given as the source filed them.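 Rule for the calls, unless noted: active = inhibition at or above 50% at 10 µM; inactive = inhibition below 50%.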
Columns and labels:
[1] = inhibitors of TNFa-induced NFkB p65 translocation, primary screen, imaging, HUVEC, MLSMR starter and 10KST1 sets (AID 438;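 active = inhibition above 20% together with a positive visual image hit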;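 note: compound added about 3h40 before a 20 min TNFalpha stimulation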;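 for inhibition: signal is the nuclear over cytoplasmic p65 intensity ratio per well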); conditions: HUVEC TNFa-induced p65 nuclear translocation; cell count: measured here: nuclei count (cytotoxicity indicator), at 2.08 µM; inhibition: at 2 µM, stronger effect = higher value, 0% TNFa-plus-vehicle, 100% no-TNFa wells
[2] = inhibitors of mutant huntingtin aggregation, primary screen, imaging, exon1htt(103Q)mCFP cells, high-content imaging (AID 483;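 active = visual image review flags a hit and inhibition of aggregation exceeds 20%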;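 note: compound exposure lasted 3 days before fixation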;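 for nuclei count: percent of the per-plate median nuclei count of sample wells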); conditions: exon1htt(103Q)mCFP cell line, aggregate imaging, at 2 µM; inhibition of aggregation: stronger effect = higher value; nuclei count: measured here: cell count, toxicity
[3] = inhibitors of E-selectin induction by TNFa, primary screen, imaging, HUVEC, immunofluorescence, MLSMR starter and 10KST1 sets (AID 487;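 active = visually confirmed hit in the image check and inhibition above 20%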;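 for inhibition: signal is fraction of cell area covered by stained E-selectin grains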;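 for nuclei count: 100% = median nuclei count of all wells on the same plate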); conditions: HUVEC TNFalpha-induced E-selectin immunofluorescence imaging, at 2 µM; inhibition: stronger effect = higher value; nuclei count: measured here: cell number, toxicity
[4] = biological target: Voltage-gated potassium channel subunit beta-2 (Rattus norvegicus) (UniProt P62483); assay: KvBeta enzyme negative modulators, primary screen, biochemical, NADPH fluorescence (AID 622;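 active = fluorescence slope higher than the sample average by over 3 SD, cut at about -0.22 in these data, passing the limit was not always enough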;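 note: slope of raw intensity against log time taken from 70 to 1610 s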); conditions: recombinant KvBeta, 4-cyanobenzaldehyde reduction, at 10 µM, stronger effect = higher value
[5] = biological target: Voltage-gated potassium channel subunit beta-2 (Rattus norvegicus) (UniProt P62483); assay: KvBeta positive modulators, primary screen, biochemical, NADPH fluorescence (AID 623;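 active = NADPH fluorescence slope more negative than the mean of all samples by about 3 SD, 99.7% confidence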;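 note: fluorescence intensity change per second fitted from 20 to 320 s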); conditions: Recombinant KvBeta, NADPH fluorescence decrease slope, 10 min; at 10 µM; stronger effect = lower value
[6] = biological target: Alpha-2C adrenergic receptor (Homo sapiens) (UniProt P18825); assay: modulators of alpha2C/GIRK thallium flux, primary screen, cell-based, HEK293 alpha2C/GIRK1/2 (AID 624;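 active = fluorescence slope after compound addition differing from the mean of all screened samples at 99.7% confidence, in either direction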;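 note: slope of fluorescence ratio to pre-addition baseline per second over 15 to 24 s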); conditions: thallium flux BTC fluorescence, at 10 µM, actives lie on both sides
[7] = inhibitors of Sendai virus-induced IRF3 signaling, primary screen, TLR/RLR signaling modifier project, cell-based, Sendai virus stimulus, luciferase, 10K MLSCN set (AID 602276); conditions: HEK293 RL24 IRF3 luciferase reporter, at 10 µM, stronger effect = higher value;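 note: firefly luciferase from ISG56 promoter only with Renilla not read in this screen; 0% = Sendai virus plus DMSO and 100% = medium plus DMSO without virus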
[8] = inhibitors of poly I:C-induced TLR3 signaling, primary screen, cell-based, poly I:C stimulus, luciferase, 10K MLSCN set (AID 602277;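 active = inhibition of the reporter signal at or above 50%; inactive = inhibition below 50%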); conditions: HEK293-TLR3 RL24 IRF3 luciferase reporter, at 10 µM, stronger effect = higher value

Sequence of Voltage-gated potassium channel subunit beta-2 (Rattus norvegicus) (P62483 whole entry, looked up): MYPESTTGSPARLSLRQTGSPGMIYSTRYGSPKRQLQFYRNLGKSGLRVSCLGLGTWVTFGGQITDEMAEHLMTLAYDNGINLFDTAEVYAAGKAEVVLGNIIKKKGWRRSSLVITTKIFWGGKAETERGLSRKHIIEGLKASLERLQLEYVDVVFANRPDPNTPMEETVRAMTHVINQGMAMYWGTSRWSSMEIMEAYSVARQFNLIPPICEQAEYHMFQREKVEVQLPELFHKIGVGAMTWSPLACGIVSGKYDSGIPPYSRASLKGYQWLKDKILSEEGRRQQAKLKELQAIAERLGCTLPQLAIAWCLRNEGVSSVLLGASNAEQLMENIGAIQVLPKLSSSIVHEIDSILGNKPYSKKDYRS
Sequence of Alpha-2C adrenergic receptor (Homo sapiens) (P18825 whole entry, looked up): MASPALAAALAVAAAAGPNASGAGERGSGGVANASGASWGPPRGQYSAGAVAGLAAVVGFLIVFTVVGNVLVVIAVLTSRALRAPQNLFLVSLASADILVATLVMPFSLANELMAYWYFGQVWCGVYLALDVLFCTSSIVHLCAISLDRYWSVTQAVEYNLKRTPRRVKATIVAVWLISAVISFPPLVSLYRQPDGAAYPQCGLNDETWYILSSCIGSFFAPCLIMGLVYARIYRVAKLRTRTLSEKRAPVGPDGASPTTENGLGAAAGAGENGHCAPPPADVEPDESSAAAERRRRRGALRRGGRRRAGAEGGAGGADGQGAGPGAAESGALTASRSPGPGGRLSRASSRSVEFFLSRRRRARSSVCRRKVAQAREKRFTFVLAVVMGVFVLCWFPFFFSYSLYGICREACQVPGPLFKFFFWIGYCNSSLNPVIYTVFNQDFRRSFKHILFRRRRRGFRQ

Compound	cell count [1]	inhibition [1]	inhibition of aggregation [2]	nuclei count [2] [%]	inhibition [3]	nuclei count [3] [%]	fluorescence slope [4]	NADPH fluorescence slope [5]	slope [6]	inhibition [7]	inhibition [8]
C=C(C)c1cccc(C(C)(C)NC(=O)NCC2CCCO2)c1 (configuration not stated)	496	2.3% (inactive)	-23% (inactive)	108	-31.1% (inactive)	113	-0.362 (inactive)	-5.6e-05 (inactive)	0.0056 (inactive)	7.08% (inactive)	9.27% (inactive)
CCOC(=O)C1CCCN(CCC(C)c2ccccc2)C1 (configuration not stated)	469	-2.7% (inactive)	2.6% (inactive)	92.9	25% (inactive)	76.3	-0.612 (inactive)	-4.1e-05 (inactive)	0.00315 (inactive)	14.2% (inactive)	29.6% (inactive)
COc1ccccc1C(=O)NCCNC(=O)c1ccco1	388	6.3% (inactive)	5.6% (inactive)	110	-78% (inactive)	113	-0.412 (inactive)	-4.6e-05 (inactive)	0.00705 (inactive)	-4.73% (inactive)	-9.5% (inactive)
CCCCn1c(NCCC)nc2c1c(=O)[nH]c(=O)n2C	383	-6.2% (inactive)	-0.7% (inactive)	114	-38% (inactive)	124	-0.402 (inactive)	-0.000106 (inactive)	0.00598 (inactive)	16% (inactive)	29.1% (inactive)
CC(C)COc1ccc(C2NC(=O)NC2=O)cc1 (configuration not stated)	718	-10.2% (inactive)	-12.5% (inactive)	117	74.1% (inactive)	91.5	-0.452 (inactive)	-2.2e-05 (inactive)	0.00367 (inactive)	1.04% (inactive)	19.9% (inactive)
Cc1ccc2nc(-c3ccc4c(c3)OCCO4)cc(C(=O)O)c2c1	337	-10.3% (inactive)	-4.5% (inactive)	111	30.4% (inactive)	89.9	-0.299 (inactive)	-4e-05 (inactive)	0.00454 (inactive)	-13.7% (inactive)	98.1% (active)
CCOC(=O)C(NCc1ccccc1OC)(NC(C)=O)C(F)(F)F (configuration not stated)	279	-1.5% (inactive)	14.4% (inactive)	97.8	-72.8% (inactive)	125	-0.616 (inactive)	-5.3e-06 (inactive)	0.00702 (inactive)	5.22% (inactive)	4.4% (inactive)
